From PubChem BioAssay (NCI) come the findings set out here.

Values joined by “and” are separate entries in the source; they are usually repeats but may differ in a detail not shown here. Equal entries are not always repeated. About 79,000 compounds went through this panel and 15% of them were active in at least one assay; those are over-represented in the sample as a whole. Active and inactive are the calls of the source. No stated cut-off is given here; in the data, active means growth inhibition above about 70%; inactive means the rest.

The first assay is described as follows: NCI Yeast Anticancer Drug Screen. Data for the CLN2oe strain (AID 163).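 Further: 0% = growth of vehicle-only control cultures.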 The following applies: S. cerevisiae CLN2oe strain, at 100.0 µM, stronger effect = higher value. In outline:
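Here, growth inhibition in a cell-cycle-altered yeast strain after compound exposure was quantified against vehicle control growth.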
As to `COc1cc(/C=C2\CCC/C(=C\c3ccc(O)c(OC)c3)C2=O)ccc1O`, the growth inhibition was -6% (inactive). Same read-out and setting: to `CN(C)CCNC(=O)c1cccc2cc([N+](=O)[O-])ccc12` belongs 84% (active). For `CCC(C)(C)c1ccc(Oc2cccc(C(=O)O)c2)cc1`, the growth inhibition is 84% (active). As to `CCCCCCSc1ncnc2[nH]ncc12`, the growth inhibition is -4% (inactive).

`CC(=O)Nc1ccc(/C=C/[N+](=O)[O-])cc1`: the growth inhibition was 71% (active). In the case of `CCOC(=O)c1[nH]n(-c2ccccc2)c(=O)c1C=NC(=S)C(N)=S`, the growth inhibition is 97% (active). As to `CCCC(O)C1CC(C(C)C)CCC1C` (stereo not given), the growth inhibition is 12% (inactive). On the same count and under the same terms, to `O=[n+]1c2ccccc2n([O-])c2cc(Br)ccc21` belongs 98% (active). For the compound `CN(C)CCNC(=O)c1cccc2c1Oc1c(cccc1[N+](=O)[O-])O2`, the growth inhibition is 58% (inactive). Still for that read-out and setting: to `Nc1ncc(-c2ccc(Br)cc2)s1` belongs 97% (active); to `Cc1cc2cc3cc(C)c(N)cc3nc2cc1N`, 83% (active); to `CC12C(=O)OC(=O)C(c3ccccc31)c1ccccc12`, -10% (inactive). Regarding `c1ccc2c(OCC3CO3)cccc2c1` (stereo not given), the growth inhibition is 4% (inactive). On the same count and under the same terms, to `CCOC(=N)c1ccc(O)c(OC)c1` belongs -1% (inactive). The same measure, in the same setting: to `Nc1cc(N)c(N=Nc2cccc3c(S(=O)(=O)O)cccc23)cc1N=Nc1cc([N+](=O)[O-])ccc1O` belongs -3% (inactive); to `COC(=O)Oc1cc(Cl)c(Cl)cc1Cl`, -4% (inactive); to `O=C(O)C1CC(c2ccccc2)=NN1c1ccccc1` (stereo not given), 97% (active).

`COc1cc([C@@H]2c3cc4c(cc3[C@@H](Nc3ccc(NC(=O)c5cc([N+](=O)[O-])cn5C)cc3)[C@H]3COC(=O)[C@H]23)OCO4)cc(OC)c1O`: the growth inhibition was 77% (active).

In the case of `O=C(O)c1ccccc1/C=N/N=C1c2ccccc2-c2ccccc21`, the growth inhibition is 1% (inactive). The same measure, in the same setting: to `O=C1CC(=O)c2ccccc21` belongs 48% (inactive); to `Nc1ncnc2c1ncn2C1OC(CO)CC1O` (stereo not given), 85% (active).

Another assay is described as follows: NCI Yeast Anticancer Drug Screen. Data for the cln2 rad14 strain (AID 165).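 Further: 0% = growth equal to vehicle treated cultures.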 The following applies: S. cerevisiae cln2 rad14 strain, at 5.0 µM (retest, dose inferred, filed as 0.5), stronger effect = higher value. In outline: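 Growth of compound-exposed yeast (cln2 rad14 genotype) measured and expressed as inhibition relative to vehicle.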
For `CS(=O)(=O)SCc1ccc([N+](=O)[O-])cc1`, the growth inhibition is -35% (inactive). Still for that read-out and setting: to `Cc1csc(=S)n1OC(=O)NC1CCCCC1` belongs 83% (active); to `CCOc1ccc(NC(=O)C2=C(C)NC(C)=C(C(=O)Nc3ccc(OCC)cc3)C2c2cccc([N+](=O)[O-])c2)cc1`, -4% (inactive). On to `CC(C)(C)N=C(NO)c1ccccc1`, for which the growth inhibition is 8% (inactive). The same measure, in the same setting: to `CCCCC/C(=C(\C#N)C(=O)OCC)c1ccccc1` belongs -7% (inactive). Same read-out and setting: to `O=C(NCCCl)Sc1ccc(Cl)cc1` belongs -67% (inactive); to `O=C1Nc2ccc(Br)cc2C1=Nc1ccc2c(c1)OCO2`, 32% (inactive). Still for that read-out and setting: to `CCC(C)OC(=O)Nc1ccc(C)c(NC(=O)OC(C)CC)c1` (stereo not given) belongs -4% (inactive); to `O=C(O)c1cc2ccc(Cl)cc2c(O)c1C1=CCCCC1`, 12% (inactive).

Turning to `CN(C)Cc1cc(N=Nc2ccc(Cl)cc2)ccc1OC(=O)c1ccccc1`, the growth inhibition is -20% (inactive). Same read-out and setting: to `CN1CCN(C(=O)/C=C/C(=O)c2ccccc2)CC1` belongs 39% (inactive); to `CCCC/C=C/C(C)(C(=O)OCC)C(=O)OCC`, -6% (inactive). The same measure, in the same setting: to `Cc1nc(-c2cc3cc([N+](=O)[O-])ccc3oc2=O)cs1` belongs 2% (inactive). `Cc1nc2ccccc2nc1NNc1ccccc1`: the growth inhibition was 79% (active). On the same count and under the same terms, to `CN(C)[C@@H]1C(=O)C(C(N)=O)=C(O)[C@@]2(O)C(=O)C3=C(O)c4c(O)cccc4C[C@H]3C[C@@H]12` belongs 61% (inactive); to `COc1ccc(NC(=O)CC2SC(=Nc3ccccc3C)NC2=O)c([N+](=O)[O-])c1` (stereo not given), -2% (inactive).

In the case of `COc1cc(O)c2c(c1O)C(=O)c1cc(C)ncc1C2=O`, the growth inhibition is 1% (inactive).

Take `CSc1nnc(SC)nn1`: the growth inhibition is 57% (inactive). On to `COc1cc(/C=C2\CCC/C(=C\c3ccc(O)c(OC)c3)C2=O)ccc1O`, for which the growth inhibition is -4% (inactive).

As for `CN(C)CCNC(=O)c1cccc2cc([N+](=O)[O-])ccc12`, the growth inhibition was 23% (inactive). `CCC(C)(C)c1ccc(Oc2cccc(C(=O)O)c2)cc1`: the growth inhibition was -27% (inactive). Regarding `CCCCCCSc1ncnc2[nH]ncc12`, the growth inhibition is -5% (inactive). Consider `CC(=O)Nc1ccc(/C=C/[N+](=O)[O-])cc1`, for which the growth inhibition is -55% (inactive).

Consider `CCOC(=O)c1[nH]n(-c2ccccc2)c(=O)c1C=NC(=S)C(N)=S`, for which the growth inhibition was -4% (inactive). On the same count and under the same terms, to `CCCC(O)C1CC(C(C)C)CCC1C` (stereo not given) belongs 4% (inactive). The same measure, in the same setting: to `O=[n+]1c2ccccc2n([O-])c2cc(Br)ccc21` belongs 19% (inactive). The same measure, in the same setting: to `CN(C)CCNC(=O)c1cccc2c1Oc1c(cccc1[N+](=O)[O-])O2` belongs 47% (inactive); to `Nc1ncc(-c2ccc(Br)cc2)s1`, 56% (inactive); to `Cc1cc2cc3cc(C)c(N)cc3nc2cc1N`, 34% (inactive). In the case of `CC12C(=O)OC(=O)C(c3ccccc31)c1ccccc12`, the growth inhibition was 9% (inactive).

For the compound `c1ccc2c(OCC3CO3)cccc2c1` (stereo not given), the growth inhibition was 3% (inactive). Regarding `CCOC(=N)c1ccc(O)c(OC)c1`, the growth inhibition was 2% (inactive).

Take `Nc1cc(N)c(N=Nc2cccc3c(S(=O)(=O)O)cccc23)cc1N=Nc1cc([N+](=O)[O-])ccc1O`: the growth inhibition was 33% (inactive). Consider `COC(=O)Oc1cc(Cl)c(Cl)cc1Cl`, for which the growth inhibition was 3% (inactive). The same measure, in the same setting: to `O=C(O)C1CC(c2ccccc2)=NN1c1ccccc1` (stereo not given) belongs -15% (inactive); to `COc1cc([C@@H]2c3cc4c(cc3[C@@H](Nc3ccc(NC(=O)c5cc([N+](=O)[O-])cn5C)cc3)[C@H]3COC(=O)[C@H]23)OCO4)cc(OC)c1O`, 16% (inactive) and 22% (inactive); to `O=C(O)c1ccccc1/C=N/N=C1c2ccccc2-c2ccccc21`, -23% (inactive). On the same count and under the same terms, to `O=C1CC(=O)c2ccccc21` belongs 0% (inactive). Regarding `Nc1ncnc2c1ncn2C1OC(CO)CC1O` (stereo not given), the growth inhibition is 10% (inactive) and 9% (inactive).
